Source: PubChem BioAssay AID1159580 (chemical genetic matrix, 2015)
The campaign covered roughly 5,500 compounds. About 2,000 (36%) were called active. About 18% were inconclusive and are not listed. Rule as the data show it: active = normalized growth mostly below about 0.91 (no sharp cut-off); inconclusive = no clear call, values can overlap the other calls; inactive = mostly above about 0.92. Some of the results follow.

Experiment: chemical genetic growth profiling, strain panel (AID 1159580);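 also: tested at 20 µM; growth read once vehicle control cultures reached saturation at 30 °C; 1 = growth at the plate median or of vehicle wells; lower values mean less growth of the strain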
Conditions: growth OD

Measured: normalized growth

OC[C@@H]1CCCN2CCCC[C@H]12
inactive: S. cerevisiae deletion strains, locus YJR066W, strain TOR1, stronger effect = lower value 0.967 | S. cerevisiae deletion strains, locus YJR075W, strain HOC1, stronger effect = lower value 1.02 | S. cerevisiae deletion strains, locus YKL009W, strain mrt4, stronger effect = lower value 1.02 | S. cerevisiae deletion strains, locus YKL068W, stronger effect = lower value 1.01 | S. cerevisiae deletion strains, locus YKL085W, strain MDH1 (second series), stronger effect = lower value 1 | S. cerevisiae deletion strains, locus YKL085W, strain MDH1, stronger effect = lower value 1 | S. cerevisiae deletion strains, locus YKL160W, strain elf1, stronger effect = lower value 1.02 | S. cerevisiae deletion strains, locus YKR001C, strain vps1, stronger effect = lower value 1.01 | S. cerevisiae deletion strains, locus YKR026C, strain gcn3, stronger effect = lower value 1.06 | S. cerevisiae deletion strains, locus YKR091W, strain srl3, stronger effect = lower value 1.02 | S. cerevisiae deletion strains, locus YLL001W, strain dnm1, stronger effect = lower value 0.995 | S. cerevisiae deletion strains, locus YLL026W, stronger effect = lower value 1.03 | S. cerevisiae deletion strains, locus YLL041C, strain sdh2, stronger effect = lower value 1.01 | S. cerevisiae deletion strains, locus YLR027C, strain aat2, stronger effect = lower value 1.02 | S. cerevisiae deletion strains, locus YLR039C, strain RIC1, stronger effect = lower value 1.02 | S. cerevisiae deletion strains, locus YLR058C, strain SHM2, stronger effect = lower value 1.01 | S. cerevisiae deletion strains, locus YLR102C, strain apc9, stronger effect = lower value 1.01 | S. cerevisiae deletion strains, locus YLR113W, strain HOG1, stronger effect = lower value 1.01 | S. cerevisiae deletion strains, locus YLR221C, strain rsa3, stronger effect = lower value 1.02 | S. cerevisiae deletion strains, locus YLR258W, strain gsy2, stronger effect = lower value 1.04 | S. cerevisiae deletion strains, locus YLR262C, strain YPT6 (second series), stronger effect = lower value 1.04 | S. cerevisiae deletion strains, locus YLR262C, strain YPT6, stronger effect = lower value 1.06 | S. cerevisiae deletion strains, locus YLR268W, strain sec22, stronger effect = lower value 1.03 | S. cerevisiae deletion strains, locus YLR320W, strain mms22, stronger effect = lower value 0.99 | S. cerevisiae deletion strains, locus YLR330W, strain CHS5, stronger effect = lower value 0.98 | S. cerevisiae deletion strains, locus YLR342W, strain FKS1 (second series), stronger effect = lower value 0.977 | S. cerevisiae deletion strains, locus YLR342W, strain FKS1, stronger effect = lower value 1.03 | S. cerevisiae deletion strains, locus YLR357W, strain rsc2, stronger effect = lower value 1.02 | S. cerevisiae deletion strains, locus YLR370C, strain arc18, stronger effect = lower value 1.03 | S. cerevisiae deletion strains, locus YLR371W, strain rom2, stronger effect = lower value 1.01 | S. cerevisiae deletion strains, locus YLR384C, strain iki3, stronger effect = lower value 1.03 | S. cerevisiae deletion strains, locus YLR418C, strain cdc73, stronger effect = lower value 1.03 | S. cerevisiae deletion strains, locus YML016C, strain PPZ1, stronger effect = lower value 1 | S. cerevisiae deletion strains, locus YML032C, strain rad52, stronger effect = lower value 0.995 | S. cerevisiae deletion strains, locus YML120C, strain ndi1, stronger effect = lower value 1.03 | S. cerevisiae deletion strains, locus YML124C, strain tub3, stronger effect = lower value 1 | S. cerevisiae deletion strains, locus YMR058W, strain fet3, stronger effect = lower value 1.03 | S. cerevisiae deletion strains, locus YMR078C, strain ctf18, stronger effect = lower value 1.01 | S. cerevisiae deletion strains, locus YMR125W, strain sto1, stronger effect = lower value 1.05 | S. cerevisiae deletion strains, locus YMR129W, stronger effect = lower value 1.04 | S. cerevisiae deletion strains, locus YMR205C, strain PFK2, stronger effect = lower value 1.01 | S. cerevisiae deletion strains, locus YMR223W, strain ubp8, stronger effect = lower value 1 | S. cerevisiae deletion strains, locus YMR231W, strain pep5, stronger effect = lower value 1.04 | S. cerevisiae deletion strains, locus YMR263W, strain SAP30, stronger effect = lower value 0.999 | S. cerevisiae deletion strains, locus YMR307W, strain GAS1, stronger effect = lower value 1 | S. cerevisiae deletion strains, locus YNL067W, strain RPL9B, stronger effect = lower value 1 | S. cerevisiae deletion strains, locus YNL071W, strain lat1, stronger effect = lower value 1.03 | S. cerevisiae deletion strains, locus YNL183C, strain NPR1, stronger effect = lower value 0.964 | S. cerevisiae deletion strains, locus YNL209W, strain ssb2, stronger effect = lower value 1.02 | S. cerevisiae deletion strains, locus YNL233W, strain BNI4, stronger effect = lower value 1.01 | S. cerevisiae deletion strains, locus YNL248C, strain rpa49, stronger effect = lower value 1.03 | S. cerevisiae deletion strains, locus YNL250W, strain rad50, stronger effect = lower value 1.03 | S. cerevisiae deletion strains, locus YNL271C, strain bni1, stronger effect = lower value 1 | S. cerevisiae deletion strains, locus YNL298W, strain CLA4, stronger effect = lower value 1.01 | S. cerevisiae deletion strains, locus YNL307C, strain MCK1, stronger effect = lower value 1.03 | S. cerevisiae deletion strains, locus YNL322C, strain KRE1 (second series), stronger effect = lower value 1.04 | S. cerevisiae deletion strains, locus YNL322C, strain KRE1, stronger effect = lower value 1 | S. cerevisiae deletion strains, locus YNR049C, strain mso1, stronger effect = lower value 1.03 | S. cerevisiae deletion strains, locus YNR052C, strain pop2, stronger effect = lower value 1.01 | S. cerevisiae deletion strains, locus YOL006C, strain TOP1, stronger effect = lower value 1.06 | S. cerevisiae deletion strains, locus YOL012C, strain htz1 0.808 | S. cerevisiae deletion strains, locus YOL147C, strain pex11, stronger effect = lower value 1.02 | S. cerevisiae deletion strains, locus YOR001W, strain rrp6, stronger effect = lower value 1.02 | S. cerevisiae deletion strains, locus YOR061W, strain CKA2, stronger effect = lower value 1.01 | S. cerevisiae deletion strains, locus YOR069W, strain VPS5, stronger effect = lower value 1.01 | S. cerevisiae deletion strains, locus YOR070C, strain gyp1, stronger effect = lower value 1.04 | S. cerevisiae deletion strains, locus YOR080W, strain dia2, stronger effect = lower value 1.03 | S. cerevisiae deletion strains, locus YOR083W, strain WHI5, stronger effect = lower value 0.97 | S. cerevisiae deletion strains, locus YOR106W, strain vam3, stronger effect = lower value 1.05 | S. cerevisiae deletion strains, locus YOR136W, strain idh2, stronger effect = lower value 1.03 | S. cerevisiae deletion strains, locus YOR144C, strain elg1, stronger effect = lower value 1.01 | S. cerevisiae deletion strains, locus YOR184W, strain ser1, stronger effect = lower value 1.02 | S. cerevisiae deletion strains, locus YOR231W, strain MKK1, stronger effect = lower value 1.03 | S. cerevisiae deletion strains, locus YOR265W, strain rbl2, stronger effect = lower value 1.01 | S. cerevisiae deletion strains, locus YOR270C, strain vph1, stronger effect = lower value 1.14 | S. cerevisiae deletion strains, locus YOR290C, strain snf2, stronger effect = lower value 1.04 | S. cerevisiae deletion strains, locus YOR316C, strain cot1, stronger effect = lower value 1.01 | S. cerevisiae deletion strains, locus YPL051W, strain arl3, stronger effect = lower value 1.04 | S. cerevisiae deletion strains, locus YPL055C, strain LGE1, stronger effect = lower value 1.01 | S. cerevisiae deletion strains, locus YPL078C, strain atp4, stronger effect = lower value 1.04 | S. cerevisiae deletion strains, locus YPL106C, strain sse1, stronger effect = lower value 1.03 | S. cerevisiae deletion strains, locus YPL240C, strain hsp82, stronger effect = lower value 1.04 | S. cerevisiae deletion strains, locus YPL241C, strain CIN2, stronger effect = lower value 1 | S. cerevisiae deletion strains, locus YPL256C, strain CLN2, stronger effect = lower value 1.01 | S. cerevisiae deletion strains, locus YPR119W, strain clb2, stronger effect = lower value 1.02 | S. cerevisiae deletion strains, locus YPR141C, strain kar3, stronger effect = lower value 1.01 | S. cerevisiae deletion strains, locus YPR163C, strain tif3, stronger effect = lower value 1.01 | S. cerevisiae deletion strains, locus YPR167C, strain met16, stronger effect = lower value 1.01 | S. cerevisiae deletion strains, strain wtn01, stronger effect = lower value 1.03 | S. cerevisiae strains, strain wild type, stronger effect = lower value 0.979
